# In PubChem BioAssay (Tox21):
# Records with an inconclusive call do not appear. Values without a mark were called inactive. Activity calls are given as the source filed them. Calls come from the whole dose curve; as a rule, active = well fitted curve in the direction sought with a large enough effect in the repeat runs; inconclusive = weak or mixed curves; inactive = no such curve, though single readings can be large; an effect the other way counts as inactive or inconclusive.
# Assay: qHTS RealTime-Glo MT Cell Viability Assay in HEK293 cells - 0 hour (AID 1224880); note: top concentration of the series differs between compounds; nearly all actives have a fitted effect of over 45% in size
# Details: RealTime-Glo luminescence; series mostly up to 76.8 µM; activity change, negative = cytotoxicity: at the top concentration
# In short: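 HEK293 + NanoLuc + prosubstrate, 600 cells/well; 5 h, 37 C/5% CO2; compound 23 nL in DMSO by pintool; 37 C; luminescence read at 0, 8, 16, 24, 32 and 40 h time points.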
# % is set by controls: 0 for no effect and ±100 for the full control effect.
row,Structure (SMILES),"activity change, negative = cytotoxicity"
1,CC(C)O,-4.32%
2,NC(=O)Cc1cccc(C(=O)c2ccccc2)c1N,-4.39% [at 35.3 µM]
3,Cc1cc(S(=O)(=O)O)c(N)cc1Cl,-12.2%
4,Cc1ccc(C=O)s1,-1.3%
5,CCCC1CCC(=O)O1 (stereo not drawn),-6.8%
6,O=Cc1ccc(F)c(Br)c1,4.28%
7,O=c1oc2c(O)c(O)cc3c(=O)oc4c(O)c(O)cc1c4c23,-5.71% [at 15.8 µM]
8,C[C@@H](N)C(=O)O,-1.62% [at 35.3 µM]
9,O=C1CCCCC1C1CCCCC1 (stereo not drawn),1.73%
10,CCCCCCCCCCCCOCCOS(=O)(=O)O,-16.5%
11,O=C(O)c1cccc(Cl)c1Cl,-14.4%
12,CCCS(=O)c1ccc2nc(NC(=O)OC)[nH]c2c1 (stereo not drawn),1.38% [at 35.3 µM]
13,Oc1ccccc1F,4.61%
14,CNCCC(Oc1ccccc1OC)c1ccccc1 (stereo not drawn),4.57% [at 35.3 µM]
15,CCN1CC(CCN2CCOCC2)C(c2ccccc2)(c2ccccc2)C1=O (stereo not drawn),16.8% [at 35.3 µM]
16,CCC(=O)Nc1ccc(O)cc1,13.4% [at 35.3 µM]
17,COC(=O)c1ccc2cc(C(=O)OC)ccc2c1,3.21% [at 15.8 µM]
18,NC(=O)NS(=O)(=O)c1ccc(Cl)cc1,-12.9% [at 35.3 µM]
19,CC1(O)CSC(C)(O)CS1 (stereo not drawn),16.4%
20,CCN(O)CC,-0.335%

row,Structure (SMILES),"activity change, negative = cytotoxicity"
1,OCCN(CCO)CCN(CCO)CCO,4.88%
2,Cc1ccc(C)c(N)c1,-0.999%
3,Nc1ccc2ccccc2c1S(=O)(=O)O,2.27%
4,CC(=O)Nc1ccc(C)c(Cl)c1,-0.784%
5,CCCOc1ccc2c(c1)CC[C@@H]1[C@@H]2CC[C@]2(C)C(OC)CC[C@@H]12 (stereo partly drawn),-2.35% [at 35.3 µM]
6,CCCCCCCCCC/C=C/C#N,-2.06%
7,OCc1ccccc1O,-6.54% [at 35.3 µM]
8,OC[C@H]1O[C@@H](O[C@H]2[C@H](O)[C@@H](O)[C@H](O)O[C@@H]2CO)[C@H](O)[C@@H](O)[C@H]1O,-2.27%
9,COc1cc(N)c(Cl)cc1C(=O)NC1CCN(Cc2ccccc2)CC1,-3.69% [at 35.3 µM]
10,CO[Si](C)(C)OC,-1.21%
11,CCN(CC)CC1CCCCN1CC(=O)N1c2ccccc2C(=O)Nc2cccnc21 (stereo not drawn),8.5% [at 35.3 µM]
12,COC(=O)c1ccc(OC)cc1,-4.76%
13,NS(=O)(=O)c1cc(-c2nn[nH]n2)c(NCc2cccs2)cc1Cl,-26.2% [at 35.3 µM]
14,CCOc1ccc(NC(N)=O)cc1,6.77%
15,CCCCC1CCC(=O)O1 (stereo not drawn),-0.087%
16,CC(CNC1CCCCC1)OC(=O)c1ccccc1 (stereo not drawn),-5.6% [at 35.3 µM]
17,CC(C)Nc1nc(N)nc(Cl)n1,-0.439%
18,C/C(=N\O)[C@@H](C)NCC(C)(C)CN[C@H](C)/C(C)=N/O,5.27% [at 35.3 µM]
19,CCCCNc1cc(C(=O)O)cc(S(N)(=O)=O)c1Oc1ccccc1,-2.96% [at 35.3 µM]

# Assay: A CellTox Green Cytotoxicity Assay to monitor cytotoxicity in HEK293 cells - 32 hour (AID 1224881); note: nearly all actives have a fitted effect of over 40% in size; note: potency is the fitted concentration of half-maximal effect
# Details: CellTox Green fluorescence; series mostly up to 76.8 µM; cytotoxicity increase: at the top concentration
# In short: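 Tox21 screen in HEK293: membrane-impermeant cyanine dye fluoresces on binding dead-cell DNA; compound pinned 5 h post-seeding, plates held at 37 C, signal read repeatedly through 40 h.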
Structure (SMILES),cytotoxicity increase,Potency
CC(C)O,9.95%,
NC(=O)Cc1cccc(C(=O)c2ccccc2)c1N,-21.3% [at 35.3 µM],
Cc1cc(S(=O)(=O)O)c(N)cc1Cl,-0.642%,
Cc1ccc(C=O)s1,,43.6 µM (active)
CCCC1CCC(=O)O1 (stereo not drawn),-4.21%,
O=Cc1ccc(F)c(Br)c1,11.4%,
O=c1oc2c(O)c(O)cc3c(=O)oc4c(O)c(O)cc1c4c23,18.3% [at 15.8 µM],
C[C@@H](N)C(=O)O,-3.39% [at 35.3 µM],
O=C1CCCCC1C1CCCCC1 (stereo not drawn),4.21%,
CCCCCCCCCCCCOCCOS(=O)(=O)O,,24.5 µM (active)
O=C(O)c1cccc(Cl)c1Cl,-2.18%,
CCCS(=O)c1ccc2nc(NC(=O)OC)[nH]c2c1 (stereo not drawn),-7.58% [at 35.3 µM],
Oc1ccccc1F,10.7%,
CNCCC(Oc1ccccc1OC)c1ccccc1 (stereo not drawn),1.89% [at 35.3 µM],
CCN1CC(CCN2CCOCC2)C(c2ccccc2)(c2ccccc2)C1=O (stereo not drawn),5.38% [at 35.3 µM],
CCC(=O)Nc1ccc(O)cc1,3.69% [at 35.3 µM],
COC(=O)c1ccc2cc(C(=O)OC)ccc2c1,1.19% [at 15.8 µM],
NC(=O)NS(=O)(=O)c1ccc(Cl)cc1,-12.9% [at 35.3 µM],
CC1(O)CSC(C)(O)CS1 (stereo not drawn),-2.09%,
CCN(O)CC,-3.62%,

Structure (SMILES),cytotoxicity increase,Potency
OCCN(CCO)CCN(CCO)CCO,-1.84%,
Cc1ccc(C)c(N)c1,6.28%,
Nc1ccc2ccccc2c1S(=O)(=O)O,-1.58%,
CC(=O)Nc1ccc(C)c(Cl)c1,2.56%,
CCCOc1ccc2c(c1)CC[C@@H]1[C@@H]2CC[C@]2(C)C(OC)CC[C@@H]12 (stereo partly drawn),7.43% [at 35.3 µM],
CCCCCCCCCC/C=C/C#N,-3.11%,
OCc1ccccc1O,-9.22% [at 35.3 µM],
OC[C@H]1O[C@@H](O[C@H]2[C@H](O)[C@@H](O)[C@H](O)O[C@@H]2CO)[C@H](O)[C@@H](O)[C@H]1O,-20.7%,
COc1cc(N)c(Cl)cc1C(=O)NC1CCN(Cc2ccccc2)CC1,8.23% [at 35.3 µM],
CO[Si](C)(C)OC,-9.54%,
CCN(CC)CC1CCCCN1CC(=O)N1c2ccccc2C(=O)Nc2cccnc21 (stereo not drawn),22% [at 35.3 µM],
COC(=O)c1ccc(OC)cc1,0.182%,
NS(=O)(=O)c1cc(-c2nn[nH]n2)c(NCc2cccs2)cc1Cl,2.86% [at 35.3 µM],
CCOc1ccc(NC(N)=O)cc1,1.55%,
CCCCC1CCC(=O)O1 (stereo not drawn),2.63%,
CC(CNC1CCCCC1)OC(=O)c1ccccc1 (stereo not drawn),-12.7% [at 35.3 µM],
CC(C)Nc1nc(N)nc(Cl)n1,1.38%,
C/C(=N\O)[C@@H](C)NCC(C)(C)CN[C@H](C)/C(C)=N/O,-9.85% [at 35.3 µM],
CCCCNc1cc(C(=O)O)cc(S(N)(=O)=O)c1Oc1ccccc1,-16.4% [at 35.3 µM],
